KB-3-1 cytotox = kills parental KB-3-1 adenocarcinoma cells; 400,000 compounds, 1.4% hits; KB-3-1 viability, CellTiter-Glo ATP luminescence, 72 h; Potency, µM (top dose mostly 46.1 µM), actives largely listed as cytotoxic; further: nearly all actives have a fitted effect of over 60% in size
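Cytotoxicity in the drug-sensitive parental line KB-3-1 was scored as loss of CellTiter-Glo luminescence following 72 h incubation with compound. Values come from curve fitting of normalized concentration-response data.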
TDP1 cell noCPT = qHTS for Inhibitors of human tyrosyl-DNA phosphodiesterase 1 (TDP1): qHTS in cells in absence of CPT. AID 686978, 2013. 420,000 compounds, 15% hits. Potency, µM (highest dose often 46.2 µM), without a hit: at the top dose activity change, negative = growth inhibition, most hits filed as inhibitors. DT40 Tdp1-/- hTDP1 cells, no CPT, ATP luminescence, 48 h; further: nearly all actives have a fitted effect of over 55% in size
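Stably hTDP1-transfected Tdp1-null chicken DT40 cells were treated with library compounds minus camptothecin and grown for at least 48 hr at 37 °C, after which cellular ATP was quantified by luminescence.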
HT1080 IDH1KD tx = toxicity to HT-1080 IDH1 knockdown cells (counter line); HT-1080 IDH1 knockdown viability, ATP luminescence, 48 h; 360,000 compounds, 2% hits; Potency, µM (doses to about 46.1 µM), for inactives: at the highest dose activity, negative = toxicity, most hits filed as cytotoxic;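 further: 0% = DMSO wells and -100% = cell-free medium wells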
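CellTiter-Glo luminescence after 48 h compound exposure at 37 degrees C of IDH1-knockdown HT-1080 cells in 5% FBS RPMI. %Activity scaled between DMSO wells and cell-free media wells, with curves fitted and assigned curve classes.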
HT1080NT lethal = kills 2HG-producing HT-1080-NT fibrosarcoma cells; HT-1080-NT fibrosarcoma viability, CellTiter-Glo ATP luminescence, 48 h; Potency, µM (top dose mostly 46.1 µM), without a hit: at the top dose activity, negative = less viability, actives largely listed as cytotoxic; 360,000 compounds, 1.6% hits;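 further: NT is the 2HG producing partner of a matched IDH1 knockdown line; 0% = DMSO-treated cells and -100% = media-only wells without cells; nearly all actives have a fitted effect of over 55% in size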
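Luminescent CellTiter-Glo readout after 48 hours of compound exposure at 37 degrees C defined viability of HT-1080-NT cells. Activity was normalized to DMSO wells and cell-free media wells; concentration-response curves were fitted and assigned curve classes.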
TDP1 cell CPT = DT40-hTDP1 cell growth loss with CPT; chicken DT40 Tdp1-/-;hTDP1 cells + 20 nM CPT, ATP luminescence, 48 h; Potency, µM (titrated, usually from 46.2 µM), without a hit: top-dose activity change, negative = growth inhibition, actives largely listed as inhibitors; 420,000 compounds, 12% hits; further: nearly all actives have a fitted effect of over 55% in size
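Cell growth measured by CellTiter-Glo luminescence after a minimum 48 h, 37 C compound exposure with 20 nM CPT in Tdp1-knockout DT40 cells stably expressing hTDP1, seeded 400/well; qHTS titration format.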
KB-V1 MDR tox = kills drug-selected multidrug resistant KB-V1 cells. Potency, µM (top dose mostly 46.1 µM), actives largely listed as cytotoxic. KB-V1 MDR cells viability, CellTiter-Glo, 72 h. 400,000 compounds, 3.4% hits; further: nearly all actives have a fitted effect of over 60% in size
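Following 72 h at 37 degrees C with compound, KB-V1 cell viability was read by CellTiter-Glo luminescence, medium being phenol-red-free DMEM plus 10% FBS; concentration-response parameters came from normalized, curve-fitted qHTS data.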
* hit, by the source's call; i = inactive; ? = inconclusive; . = not tested or not shown. Hits are enriched below; roughly 19% of the tested compounds scored in any of these assays. The call rests on the fitted dose curve; in most records, active means well fitted curve in the direction sought with a large enough effect; inconclusive means small, poorly fitted or top-dose-only effect, or another doubt; inactive means no such curve, though single readings can be large; an effect the other way counts as inactive or inconclusive. Unless noted, on the % scale 0 is the no-effect control and ±100 the full control effect; potency means the concentration at half of the fitted maximal effect.

SMILES	KB-3-1 cytotox	TDP1 cell noCPT	HT1080 IDH1KD tx	HT1080NT lethal	TDP1 cell CPT	KB-V1 MDR tox
COCCNC(=O)c1cc2c(=O)n(C)c3ccccc3c2n1C	i	-14.4%	12.9%	10.1%	-10.4%	?
COc1cccc(C(=O)N2N=C(c3ccccn3)CC2(O)C(F)(F)F)c1 (centres undefined)	i	4.61µM*	?	?	20.6µM*	i
COc1ccc(N2CCN(C(=O)c3cc4c(=O)n(Cc5cccs5)ccc4nc3C)CC2)cc1	.	25.9µM*	.	.	?	.
Cc1nc(N2CCN(Cc3ccccc3)CC2)nc2c1CCC2	i	?	9.0%	-3.3%	-17.9%	i
O=C(CSc1ccccc1F)NNC(=O)c1cncc(Br)c1	i	13.4%	8.2%	6.8%	-1.3%	i
CC1CC(=O)N(c2ccc(C(C)C)cc2)C(=O)C1	i	-5.8%	-1.5%	15.0%	7.7%	i
COc1ccc(C)cc1NC(=O)N1CCN(S(=O)(=O)c2ccc3c(ccn3C)c2)CC1	i	.	.	.	.	i
O=C1c2ccccc2C(=O)c2c1ccc(O)c2O	i	-17.5%	-15.9%	-20.5%	-7.1%	i
CC1CCCCN1CCCNC(=O)C1CCN(c2nc3ccccc3o2)CC1 (centres undefined)	i	-17.7%	-4.7%	-12.8%	3.2%	i
CCOc1ccccc1NC(=O)CSc1ccc(-c2sc(C)nc2C)nn1	i	16.4µM*	-9.0%	-2.2%	20.6µM*	?
Cc1noc(C)c1S(=O)(=O)N(C)C[C@H]1OCCCC[C@H](C)Oc2ccc(NC(=O)CCCN(C)C)cc2C(=O)N([C@H](C)CO)C[C@@H]1C	i	-12.8%	7.0%	-1.2%	-17.3%	i
O=C(NCCc1ccccc1Cl)C1CCN(c2nc3ccccc3nc2C(F)(F)F)CC1	i	?	.	.	?	i
O=C(/C=C/c1cccc([N+](=O)[O-])c1)NCCSCc1cccc(Cl)c1	i	?	2.5%	3.4%	?	i
COC(=O)c1nnn(-c2nonc2N)c1COc1ccc(C=O)cc1OC	i	9.2µM*	?	-27.0%	14.6µM*	i
CCN1CCN(c2cc(C)c3cc(NC(=O)c4ccc5c(c4)OCO5)ccc3n2)CC1	?	14.6µM*	?	?	11.6µM*	?
Cc1nn(-c2ccccc2)c(N)c1N=Nc1cccc(S(=O)(=O)N2CCOCC2)c1	?	16.4µM*	?	?	?	4.11µM*
COc1ccc(N2CCN(Cc3cc(=O)oc4cc(C)c(Cl)cc34)CC2)cc1	i	-22.5%	10.7%	4.5%	?	i
O=C(Cn1cc(SCc2ccc(F)cc2)c2ccccc21)N1CCOCC1	i	16.4µM*	8.7%	-4.1%	?	i
CNS(=O)(=O)c1cn(CC(=O)N2CCN(c3ccc(Cl)cc3)CC2)cc1S(=O)(=O)NC	i	13µM*	.	.	14.6µM*	i
O=[N+]([O-])c1ccc(/C=N\NS(=O)(=O)c2ccc(F)cc2)o1	.	?	1.8%	-7.6%	14.6µM*	.
Cc1ncc(CO)c2c1Oc1nc(-c3ccc(Cl)cc3)nc(SCC(=O)N3CCCCC3)c1C2	i	16.4µM*	.	.	?	?
CNS(=O)(=O)c1cnccc1N1CCN(c2cccc(Cl)c2)CC1	i	?	1.0%	-10.5%	-8.7%	i
